{"source": "paper PMC7862700", "about": "“An all-to-all approach to the identification of sequence-specific readers for epigenetic DNA modifications on cytosine”", "assay_in_all_cases": "DAPPL (digital affinity profiling via proximity ligation, sequencing); 10 mM Tris-HCl pH 7.5, 50 mM NaCl, 1 mM DTT, 4% glycerol, room temperature, 30 min; GST-TFs on glutathione beads, 16-mer random dsDNA library, 0.1% formaldehyde crosslink after washing; high values mean tight binding", "details_in_all_cases": "protein: recombinant; tags: N-terminal GST; dsDNA, one strand shown", "key": {"FLI1": {"target": "T1, FLI1 (Homo sapiens, UniProt Q01543 1-452)", "T1 sequence": "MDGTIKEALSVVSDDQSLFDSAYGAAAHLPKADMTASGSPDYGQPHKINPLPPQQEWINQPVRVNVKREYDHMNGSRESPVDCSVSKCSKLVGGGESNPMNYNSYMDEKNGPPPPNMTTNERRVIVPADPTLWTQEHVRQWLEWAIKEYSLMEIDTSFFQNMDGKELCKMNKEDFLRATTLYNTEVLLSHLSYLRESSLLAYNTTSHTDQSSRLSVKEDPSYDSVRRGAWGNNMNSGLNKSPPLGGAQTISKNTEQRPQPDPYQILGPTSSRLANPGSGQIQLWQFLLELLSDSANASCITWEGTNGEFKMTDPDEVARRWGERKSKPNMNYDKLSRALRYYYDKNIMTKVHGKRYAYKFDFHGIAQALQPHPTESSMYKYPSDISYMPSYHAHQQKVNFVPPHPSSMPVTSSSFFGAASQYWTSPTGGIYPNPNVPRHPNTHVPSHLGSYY", "how_it_was_run": "(§1)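 GST fusions of human transcription factors were expressed in yeast and captured with glutathione beads. Once given DNA barcodes and pooled alongside a tag-only sample, they were incubated for 30 min at room temperature with 200 nmole of a random double-stranded 16-mer DNA library in Tris/NaCl/DTT/glycerol buffer, then washed, crosslinked (0.1% formaldehyde), proximity-ligated, PCR-amplified and sequenced on an Illumina NextSeq500. The binding signal of each hexamer is its read frequency for a factor divided by its frequency for the tag-only sample.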"}, "ELK1": {"target": "T2, ELK1 (Homo sapiens, UniProt P19419 1-428)", "T2 sequence": "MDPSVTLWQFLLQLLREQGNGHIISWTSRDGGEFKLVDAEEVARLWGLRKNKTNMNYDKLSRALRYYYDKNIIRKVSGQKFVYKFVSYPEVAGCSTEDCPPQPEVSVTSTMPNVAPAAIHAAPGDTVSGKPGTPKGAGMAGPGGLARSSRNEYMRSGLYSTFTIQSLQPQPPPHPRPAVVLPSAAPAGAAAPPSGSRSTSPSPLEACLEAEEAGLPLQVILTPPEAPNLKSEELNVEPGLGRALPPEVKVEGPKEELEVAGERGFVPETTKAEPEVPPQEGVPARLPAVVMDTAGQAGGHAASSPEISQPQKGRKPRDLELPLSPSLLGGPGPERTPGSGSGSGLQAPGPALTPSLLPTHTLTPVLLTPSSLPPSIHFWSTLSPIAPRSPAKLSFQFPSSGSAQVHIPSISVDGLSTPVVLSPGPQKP", "how_it_was_run": "as §1"}, "GABPA": {"target": "T3, GABPA (Homo sapiens, UniProt Q06546 1-454)", "T3 sequence": "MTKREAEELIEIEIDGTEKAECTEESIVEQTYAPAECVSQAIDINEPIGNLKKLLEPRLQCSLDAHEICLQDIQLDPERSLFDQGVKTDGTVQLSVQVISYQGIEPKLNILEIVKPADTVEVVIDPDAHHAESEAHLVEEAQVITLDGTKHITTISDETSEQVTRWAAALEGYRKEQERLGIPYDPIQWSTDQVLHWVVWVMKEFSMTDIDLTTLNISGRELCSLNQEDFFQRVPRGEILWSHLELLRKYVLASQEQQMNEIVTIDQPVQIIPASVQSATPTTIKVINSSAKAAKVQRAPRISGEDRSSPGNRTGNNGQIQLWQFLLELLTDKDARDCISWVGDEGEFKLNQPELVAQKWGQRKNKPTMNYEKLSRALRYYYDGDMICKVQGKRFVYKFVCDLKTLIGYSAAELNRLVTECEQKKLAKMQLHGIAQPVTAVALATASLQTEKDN", "how_it_was_run": "as §1"}, "ERG": {"target": "T4, ERG (Homo sapiens, UniProt P11308 1-479)", "T4 sequence": "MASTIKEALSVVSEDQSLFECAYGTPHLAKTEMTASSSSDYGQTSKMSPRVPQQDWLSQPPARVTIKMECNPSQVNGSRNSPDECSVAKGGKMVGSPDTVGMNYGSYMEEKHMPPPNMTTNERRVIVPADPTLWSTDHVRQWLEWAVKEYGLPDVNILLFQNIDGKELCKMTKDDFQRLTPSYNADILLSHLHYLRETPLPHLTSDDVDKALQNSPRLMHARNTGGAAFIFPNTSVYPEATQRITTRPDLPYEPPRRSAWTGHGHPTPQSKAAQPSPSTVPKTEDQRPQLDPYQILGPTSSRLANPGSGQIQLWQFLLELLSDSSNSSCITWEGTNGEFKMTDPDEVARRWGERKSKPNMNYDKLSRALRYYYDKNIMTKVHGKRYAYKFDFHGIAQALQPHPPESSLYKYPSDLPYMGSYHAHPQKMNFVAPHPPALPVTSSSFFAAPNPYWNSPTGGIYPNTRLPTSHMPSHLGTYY", "how_it_was_run": "as §1"}, "ELF1": {"target": "ELF1 (Homo sapiens, UniProt P32519 1-619)", "sequence (P32519 whole entry)": "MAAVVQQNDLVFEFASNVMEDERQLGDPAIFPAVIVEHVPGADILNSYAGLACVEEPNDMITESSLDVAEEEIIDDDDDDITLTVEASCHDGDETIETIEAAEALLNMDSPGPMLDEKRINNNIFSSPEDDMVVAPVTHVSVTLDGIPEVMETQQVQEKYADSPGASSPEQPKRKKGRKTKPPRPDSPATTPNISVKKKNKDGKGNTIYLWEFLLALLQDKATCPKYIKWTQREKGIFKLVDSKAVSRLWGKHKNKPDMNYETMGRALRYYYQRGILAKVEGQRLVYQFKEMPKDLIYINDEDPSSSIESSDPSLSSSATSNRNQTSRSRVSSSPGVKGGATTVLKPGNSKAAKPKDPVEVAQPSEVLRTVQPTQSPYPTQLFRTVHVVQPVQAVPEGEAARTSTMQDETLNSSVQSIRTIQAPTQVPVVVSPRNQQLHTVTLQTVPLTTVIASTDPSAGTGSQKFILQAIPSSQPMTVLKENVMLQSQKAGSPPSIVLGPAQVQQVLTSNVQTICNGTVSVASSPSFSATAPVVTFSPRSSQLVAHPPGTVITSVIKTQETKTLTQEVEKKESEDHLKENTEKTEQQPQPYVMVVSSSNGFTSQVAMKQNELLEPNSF", "how_it_was_run": "as §1"}, "EHF": {"target": "T5, EHF (Homo sapiens, UniProt Q9NZC4 1-300)", "T5 sequence": "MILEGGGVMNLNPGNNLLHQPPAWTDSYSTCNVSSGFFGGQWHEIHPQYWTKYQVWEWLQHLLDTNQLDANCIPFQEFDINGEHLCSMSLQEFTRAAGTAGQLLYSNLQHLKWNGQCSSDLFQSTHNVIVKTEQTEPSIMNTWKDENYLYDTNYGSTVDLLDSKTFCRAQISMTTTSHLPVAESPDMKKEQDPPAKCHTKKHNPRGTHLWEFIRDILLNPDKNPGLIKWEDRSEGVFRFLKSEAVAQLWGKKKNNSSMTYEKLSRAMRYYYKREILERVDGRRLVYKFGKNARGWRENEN", "how_it_was_run": "as §1"}, "SPI1": {"target": "SPI1 (Homo sapiens, UniProt P17947 1-270)", "how_it_was_run": "as §1"}, "SPIB": {"target": "SPIB (Homo sapiens, UniProt Q01892 1-262)", "sequence (Q01892 whole entry)": "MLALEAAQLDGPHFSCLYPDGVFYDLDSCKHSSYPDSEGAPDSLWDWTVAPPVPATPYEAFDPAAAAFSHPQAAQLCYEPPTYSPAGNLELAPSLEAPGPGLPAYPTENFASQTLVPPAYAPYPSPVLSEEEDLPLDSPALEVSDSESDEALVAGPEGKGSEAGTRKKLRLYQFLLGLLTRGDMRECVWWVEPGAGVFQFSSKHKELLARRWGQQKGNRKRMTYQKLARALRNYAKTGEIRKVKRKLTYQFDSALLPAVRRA", "how_it_was_run": "as §1"}, "ELK3": {"target": "T6, ELK3 (Homo sapiens, UniProt P41970 1-407)", "T6 sequence": "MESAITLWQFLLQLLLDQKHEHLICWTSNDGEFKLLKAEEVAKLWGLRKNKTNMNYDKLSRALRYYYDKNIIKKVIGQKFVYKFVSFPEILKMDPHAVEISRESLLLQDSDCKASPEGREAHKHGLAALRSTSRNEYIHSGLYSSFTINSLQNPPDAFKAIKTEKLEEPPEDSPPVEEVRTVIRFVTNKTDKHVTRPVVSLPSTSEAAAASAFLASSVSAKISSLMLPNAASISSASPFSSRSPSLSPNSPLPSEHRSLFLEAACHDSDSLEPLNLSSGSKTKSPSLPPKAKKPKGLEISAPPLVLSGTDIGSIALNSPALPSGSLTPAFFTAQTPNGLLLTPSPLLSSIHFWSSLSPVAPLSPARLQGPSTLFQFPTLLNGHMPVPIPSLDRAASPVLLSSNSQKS", "how_it_was_run": "as §1"}}}
{"sequence": "TATCCT", "values": [{"measurement": "binding signal", "setting": "FLI1", "result": "1.7 fold enrichment (6-mer frequency, TF over GST control)"}, {"measurement": "binding signal", "setting": "ELK1", "result": "1.79 fold enrichment (6-mer frequency, TF over GST control)"}, {"measurement": "binding signal", "setting": "GABPA", "result": "1.71 fold enrichment (6-mer frequency, TF over GST control)"}, {"measurement": "binding signal", "setting": "ERG", "result": "1.9 fold enrichment (6-mer frequency, TF over GST control)"}, {"measurement": "binding signal", "setting": "ELF1", "result": "1.73 fold enrichment (6-mer frequency, TF over GST control)"}, {"measurement": "binding signal", "setting": "EHF", "result": "1.81 fold enrichment (6-mer frequency, TF over GST control)"}, {"measurement": "binding signal", "setting": "SPI1", "result": "1.74 fold enrichment (6-mer frequency, TF over GST control)"}, {"measurement": "binding signal", "setting": "SPIB", "result": "1.8 fold enrichment (6-mer frequency, TF over GST control)"}, {"measurement": "binding signal", "setting": "ELK3", "result": "1.76 fold enrichment (6-mer frequency, TF over GST control)"}]}
{"sequence": "GCTCCT", "values": [{"measurement": "binding signal", "setting": "FLI1", "result": "1.54 fold enrichment (6-mer frequency, TF over GST control)"}, {"measurement": "binding signal", "setting": "ELK1", "result": "1.39 fold enrichment (6-mer frequency, TF over GST control)"}, {"measurement": "binding signal", "setting": "GABPA", "result": "1.52 fold enrichment (6-mer frequency, TF over GST control)"}, {"measurement": "binding signal", "setting": "ERG", "result": "1.32 fold enrichment (6-mer frequency, TF over GST control)"}, {"measurement": "binding signal", "setting": "ELF1", "result": "1.45 fold enrichment (6-mer frequency, TF over GST control)"}, {"measurement": "binding signal", "setting": "EHF", "result": "1.41 fold enrichment (6-mer frequency, TF over GST control)"}, {"measurement": "binding signal", "setting": "SPI1", "result": "1.4 fold enrichment (6-mer frequency, TF over GST control)"}, {"measurement": "binding signal", "setting": "SPIB", "result": "1.46 fold enrichment (6-mer frequency, TF over GST control)"}, {"measurement": "binding signal", "setting": "ELK3", "result": "1.33 fold enrichment (6-mer frequency, TF over GST control)"}]}
{"sequence": "TCCCTA", "values": [{"measurement": "binding signal", "setting": "FLI1", "result": "1.35 fold enrichment (6-mer frequency, TF over GST control)"}, {"measurement": "binding signal", "setting": "ELK1", "result": "1.26 fold enrichment (6-mer frequency, TF over GST control)"}, {"measurement": "binding signal", "setting": "GABPA", "result": "1.26 fold enrichment (6-mer frequency, TF over GST control)"}, {"measurement": "binding signal", "setting": "ERG", "result": "1.3 fold enrichment (6-mer frequency, TF over GST control)"}, {"measurement": "binding signal", "setting": "ELF1", "result": "1.32 fold enrichment (6-mer frequency, TF over GST control)"}, {"measurement": "binding signal", "setting": "EHF", "result": "1.27 fold enrichment (6-mer frequency, TF over GST control)"}, {"measurement": "binding signal", "setting": "SPI1", "result": "1.52 fold enrichment (6-mer frequency, TF over GST control)"}, {"measurement": "binding signal", "setting": "SPIB", "result": "1.32 fold enrichment (6-mer frequency, TF over GST control)"}, {"measurement": "binding signal", "setting": "ELK3", "result": "1.34 fold enrichment (6-mer frequency, TF over GST control)"}]}
{"sequence": "ACATAT", "values": [{"measurement": "binding signal", "setting": "FLI1", "result": "1.18 fold enrichment (6-mer frequency, TF over GST control)"}, {"measurement": "binding signal", "setting": "ELK1", "result": "1.25 fold enrichment (6-mer frequency, TF over GST control)"}, {"measurement": "binding signal", "setting": "GABPA", "result": "1.3 fold enrichment (6-mer frequency, TF over GST control)"}, {"measurement": "binding signal", "setting": "ERG", "result": "1.25 fold enrichment (6-mer frequency, TF over GST control)"}, {"measurement": "binding signal", "setting": "ELF1", "result": "1.27 fold enrichment (6-mer frequency, TF over GST control)"}, {"measurement": "binding signal", "setting": "EHF", "result": "1.22 fold enrichment (6-mer frequency, TF over GST control)"}, {"measurement": "binding signal", "setting": "SPI1", "result": "1.2 fold enrichment (6-mer frequency, TF over GST control)"}, {"measurement": "binding signal", "setting": "SPIB", "result": "1.2 fold enrichment (6-mer frequency, TF over GST control)"}, {"measurement": "binding signal", "setting": "ELK3", "result": "1.28 fold enrichment (6-mer frequency, TF over GST control)"}]}
